Each structure is given as a SMILES string. This is part of a sample that, as a whole, favours compounds with a hit. Of some 83,000 tested, about 20% had one in any assay.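 Method: cells in 96-well plates; compound added at one concentration; 48 h incubation; percent growth measured; values under 10 scored active.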 Values without a mark were called inactive. Active and inactive are the calls of the source.

For 40 compounds, growth results are on record in PubChem BioAssay (NCI).

The test relates to TK-10 renal. Briefly: NCI-60 one-dose screen, 48 h (100 = growth as untreated, 0 = no growth, -100 = all killed). The following applies: 10 µM unless noted. How it is done: Growth inhibition of the TK-10 human tumor cell line is measured as a screen for anti-cancer activity. Cells are grown in 96 well plates and exposed to the test compound for 48 hours. Compounds are tested at a single concentration, which is 10^-5 M for most compounds. The reported endpoint is percent growth (GI% or GIPRCNT), where numbers from 0 - 100% represent growth inhibition, and numbers from -100% - 0 represent cell death. For example, a value of 40 represents 60% growth inhibition. A value of 0 means no net growth occurred over the course of the experiment. A value of -40 indicates 40% of cells at the beginning of the experiment died by the end of the experiment. A value of -100 means all cells are dead at the end of the experiment.
NCI-60 Human Tumor Cell Lines Screen was performed using the standard one-dose NCI protocol, which is described in more detail at https://dtp.cancer.gov/discovery_development/nci-60/default.htm.
Compounds with GIPRCNT values below 10 were considered active. Activity score was based on GIPRCNT using the following formula: […]
Score is 0 for GIPRCNT values of 100 or above, 50 for GIPRCNT values of 0, and 100 for GIPRCNT values of -100.
Consider `COc1nc2c(c(=O)n1C)CN(c1ccccc1)C(=O)CN2C`, for which the growth was 52.3% [100 µM].

Consider `O=c1ssc(Cl)c1-c1ccccc1`, for which the growth was 126%.

Consider `COc1cccc(-c2nn(-c3ccccc3)cc2-c2ccnc(NCCNC(=O)Nc3ccc(Cl)c(Cl)c3)c2)c1`, for which the growth is 40.2%.

Take `N/C(=N\c1nc2ccccc2s1)NC(=O)Nc1cccc(Cl)c1`: the growth is 69.2%. Under `N=C1C(c2nc(-c3ccc(Br)cc3)cs2)=C(O)CN1CC1CCCO1` (stereo not given) stands 135%; under `CCN(CC)S(=O)(=O)c1cccc(-c2ccc3c(NC(=O)C4CC4)n[nH]c3c2)c1`, 35.4% [6.25 µM]; under `COC1=C(OC)C(=O)C(OC)=C(OC)C1=O`, 124%. As to `c1coc(-c2c3ccc(=[N+]4CCCCC4)cc-3oc3cc(N4CCCCC4)ccc23)c1`, the growth is -93.3% (active). For the compound `COc1ccc(-c2nc(SCC(=O)Nc3nc(-c4ccccc4)cs3)[nH]c(=O)c2C#N)cc1`, the growth is 117%. For the compound `CCOC(=O)c1csc(NC(=O)COc2cccc(/C=C3\Oc4cc(OC)ccc4C3=O)c2)n1`, the growth is 125%. The figure for `O=C1Nc2ccc(F)cc2C12Nc1cc(Cl)ccc1S2` (stereo not given) is 188%; for `O=C(Nc1ccccc1)Nc1cccc(Oc2nnc(Cl)c3ccccc23)c1` it is 25.3%. As to `COc1ccc2cc(-c3cc(OC)c(OC)c(OC)c3)c(=O)oc2c1`, the growth is 85.8%. For the compound `COc1ccc(-c2cc(-c3cc(OC)c(OC)c(OC)c3)c(C#N)c(N3CCOCC3)n2)cc1O`, the growth was 73.3%.

Consider `C#Cc1cccc(NC(=O)c2ccc(NC(=O)CCl)cc2)c1`, for which the growth was -63.2% [8.25 µM] (active). On to `COc1cccc(-c2nn(-c3ccccc3)cc2-c2ccnc(NCCCNC(=O)c3cccc(C(F)(F)F)c3)c2)c1`, for which the growth is 26.9%. Under `CC(=O)N1N=C(c2ccc(Nc3nc(Nc4ccc(F)cc4)nc(Nc4ccc(F)cc4)n3)cc2)CC1c1cccc([N+](=O)[O-])c1` (stereo not given) stands 104%. Under `CN(Cc1cnc2nc(N)nc(N)c2n1)c1ccc(C(=O)N[C@@H](CCc2nn[nH]n2)c2nn[nH]n2)cc1` stands 56.4%; under `CCc1c2c(nc3ccc(OC(=O)OCc4ccc(B5OC(C)(C)C(C)(C)O5)cc4)cc13)-c1cc3c(c(=O)n1C2)COC(=O)[C@]3(O)CC`, 0.26% (active); under `O=C(NCCNc1cc(-c2cn(-c3ccccc3)nc2-c2cccc(O)c2)ccn1)Nc1ccccc1`, 124%. On to `Nc1nc(N)c2c(n1)NC(c1ccccc1)C1CCc3ccccc3C1=N2` (stereo not given), for which the growth is 36%. Take `Clc1cccc(Cl)c1C(Nc1nc2ccccc2s1)Nc1nc2ccccc2s1`: the growth was 114%. On to `Cc1ccc(Cl)c(NS(=O)(=O)c2ccc(-c3cnc(C4CC4)o3)cc2)c1`, for which the growth is 68.5%.

For `COC(=O)CCC1=C(C)C2=NC1=CC1=NC(=CC3=NC(=Cc4[nH]c(/c(=C(/C)O)c4C)=C2)C(C(C)=O)=C3C)C(C)=C1CCC(=O)OC`, the growth was 123%. Take `Nc1ccc2c(c1)c(N)nn2C(=O)Nc1ccc(Cc2ccccc2)cc1`: the growth was 88.3%. For the compound `N#Cc1nc2c(S(=O)(=O)c3ccc(Cl)cc3)c(N)n(Nc3cccc(Cl)c3)c2nc1C#N`, the growth is 36.3%.

Regarding `COc1cccc(-c2nn(-c3ccccc3)cc2-c2ccnc(NCCCNC(=O)Nc3ccc(Cl)c(Cl)c3)c2)c1`, the growth was 45.7%. On to `CCN(CC)c1ccc(C(=O)c2ccc(N(CC)CC)cc2)cc1`, for which the growth was 35.1%. Regarding `Cn1cc2c(c1)-c1nc(Nc3ccccc3)ncc1CC2`, the growth is 61.9%. Turning to `O=C1/C(=C/c2ccc(F)cc2)C=C(c2ccccc2)N1CCc1ccccc1`, the growth is 62.4%. As for `O=C(Nc1cccc(Oc2nnc(Cl)c3ccccc23)c1)Nc1ccc(Cl)c(C(F)(F)F)c1`, the growth was -51.5% (active). As for `C=C(C)[C@@H]1CC[C@]2(C(=O)NC3CCCCC3)CC[C@]3(C)[C@H](CC[C@@H]4[C@@]5(C)CCC(=O)C(C)(C)[C@@H]5CC[C@]43C)[C@@H]12`, the growth is 95.2%. `COc1cc2ncn3c(=O)c4c5c(sc4nc3c2cc1OC)CCCC5`: the growth was 140%. On to `CS(=O)(=O)c1ccc(Nc2nc(N[C@H]3CCCC[C@H]3N)nc3cc[nH]c(=O)c23)cc1`, for which the growth was 44.6%. Under `O=C(N=c1oc2ccccc2cc1-c1cc2ccccc2[nH]1)c1ccc(Cl)cc1` stands 53.1%; under `Cc1ccc(Cl)cc1NC(=O)c1cc2ccccc2cc1O`, -1.32% (active). Regarding `COc1ccc(CN2C(=O)C(Cl)=C(Nc3cccc(C(F)(F)F)c3)C2=O)cc1`, the growth was 88.2%. `Cc1ccc(NCCN(C)C)c2c(=O)c3ccccc3sc12`: the growth was 54.8%.

As for `O=C(N/N=C/C=C/c1ccc([N+](=O)[O-])o1)c1cc2ccccc2cc1O`, the growth is 2.31% (active). With `O=C1Nc2ccccc2/C1=C/c1cn(C(=O)c2ccc(Cl)cc2)c2ccccc12`, the growth was 130%.
